From PubChem
ssDAF-12 act = activators of S. stercoralis DAF-12 nuclear receptor. HEK293 ssDAF-12/GRIP1 lit1-tk-luc reporter, luminescence; % of 3 µM dafachronic acid response. activation, % at 6.8 µM. hit rate 1% among 370,000. AID 652126;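 active = activation above the mean over all tested compounds plus 3 SD, cut at about 0.9% in these data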
Wnt bcat act = activates Wnt/beta-catenin signaling in a reporter cell assay; activation, % at 9.35 µM; AID 743398; activator, plate reader; hit rate 1.2% among 300,000; in the data active = activation above about 30%, passing the limit was not always enough; inconclusive = no clear call, values can overlap the other calls
hgDAF-12 ag = activates the H. glycines DAF-12 receptor ligand-binding domain. HEK293 GAL4-hgDAF12 UAS-luciferase reporter, agonist luminescence; normalized to butyrate control. activation, % at 6.8 µM. hit rate 1.8% among 370,000. AID 687014;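 active = activation above a cutoff set at the mean of all screened compounds plus 3 SD, cut at about 10% in these data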
esBAF inh = SWI/SNF esBAF complex inhibition; mouse ES cells, Bmi1-luciferase knock-in reporter, 24 h; 100% = twice the neutral-well signal; reporter increase, % at 12.5 µM; hit rate 2% among 350,000; in the data active = activation above about 40%; inconclusive = no clear call, values can overlap the other calls;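 also: a rise in the Bmi1 reporter signal indicates esBAF inhibition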
hcDAF12 agonist = H. contortus DAF-12 activation, primary screen; hit rate 1.4% among 370,000; HEK293 hcDAF-12 lit1-tk-luc reporter, luminescence; 0% DMSO, 100% Δ7-dafachronic acid; activation, % at 6.8 µM; AID 652067;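 active = activation above the mean of all tested compounds plus 3 SD, cut at about 5.5% in these data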
DAX1 inh = DAX1 (NR0B1) inhibition, primary screen; HEK293T StAR-luciferase reporter, SF-1/DAX-1 repression relief; AID 652010; hit rate 1.1% among 370,000; inhibition, % at 6.8 µM;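 active = inhibition above the mean over all tested compounds plus 3 SD, cut at about 3.6% in these data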;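 also: higher inhibition means more luminescence from relief of DAX-1 repression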
Hits are given with their value; n = inactive; u = inconclusive; x = no result given. Rows were chosen to be rich in hits. Some 4.2% of all compounds tested hit in one or more screens of this group.

SMILES	ssDAF-12 act	Wnt bcat act	hgDAF-12 ag	esBAF inh	hcDAF12 agonist	DAX1 inh
Cc1ccc(C)n1-c1ccc(-c2ccn[nH]2)cc1	n	n	n	n	n	n
Cc1ccccc1C(=O)N/N=C1/SCC(=O)N1Cc1ccccc1	16	n	n	x	n	n
C[C@H](O)C#Cc1ccc2c(c1)O[C@@H](CN(C)C(=O)CN(C)C)[C@H](C)CN([C@H](C)CO)S2(=O)=O	x	x	x	n	x	x
O=C(CSCc1ccccc1)N=Nc1c(O)[nH]c2ccccc12	n	n	n	x	n	n
COc1ccc(Nc2oc(-c3ccccc3)nc2C#N)cc1	n	n	10	47	n	n
O=c1c2ccc(F)cc2nc2sc(Nc3ccc4c(c3)CCC4)nn12	n	x	10.6	x	n	x
COc1ccccc1-c1cn(CC[C@H]2CC[C@@H](NC(=O)c3cnccn3)[C@H](CO)O2)nn1	x	x	x	n	x	x
COc1ccc2cc(-c3cc(C(=O)OCC(=O)NC4CCS(=O)(=O)C4)c4ccccc4n3)ccc2c1 (stereo unspecified)	n	x	15.4	x	n	4.4
COc1cccc(N2CCN(c3cnc4ccccc4n3)CC2)c1	n	n	n	x	n	n
O=C(OCCN1C(=O)c2ccccc2C1=O)c1ccc(S(=O)(=O)N2CCCCCC2)cc1	n	x	n	n	n	n
COc1ccc(NC(=O)c2cccc(Oc3ccccc3)c2)cn1	n	n	n	n	n	n
Cc1cc2nc(-c3cccc(Cl)c3)c(Cc3ccccc3)n2c(C)c1Br	x	x	x	n	x	x
CNS(=O)(=O)c1cn(CC(=O)NCc2cccc(OC)c2)cc1S(=O)(=O)NC	n	n	n	n	5.8	n
c1ccc(NCc2cccnc2)cc1	n	x	n	n	n	n
COCCNC(=O)C[C@@H]1C[C@@H]2c3cc(NC(=O)Nc4ccc(F)cc4)ccc3O[C@@H]2[C@H](CO)O1	x	x	x	n	x	x
O=C(CCCC(=O)c1ccc(O)cc1)c1ccc(O)cc1	n	56	11	n	n	n
CCOC(=O)CNC(=O)c1c2c(nc3ccccc13)CCCC2	1.0	n	n	n	n	n
CN(C)c1ccc2c(c1)[C@H]1C[C@H](CC(=O)NCc3cccc(F)c3)O[C@@H](CO)[C@H]1O2	x	x	x	n	x	x
COCCNc1oc(-c2ccc(Cl)cc2)nc1C#N	n	43.1	n	x	n	n
C[C@@H]1CCCCO[C@H](CN(C)S(=O)(=O)c2ccc(Cl)cc2)[C@@H](C)CN([C@@H](C)CO)C(=O)c2cc(NC(=O)CCC(F)(F)F)ccc2O1	x	x	x	n	x	x
C=CCc1c(C)nc2c(-c3ccccc3)cnn2c1N1CCOCC1	n	40.2	n	83.8	5.6	n
C[C@@H](NC(=O)C[C@@H]1CC[C@H](NC(=O)C2CCC2)[C@@H](CO)O1)c1ccccc1	x	x	x	n	x	x
COC(=O)Nc1nnc(-c2ccc(OC)cc2)s1	n	u	13	x	n	n
N/C(=N\OC(=O)Cc1cccs1)c1ccc(Br)cc1	n	n	n	n	n	n
CC1CCCN(C(=S)Nc2ccc(Nc3ccccc3)cc2)C1 (stereo unspecified)	1.3	n	11	x	n	n
SMILES	ssDAF-12 act	Wnt bcat act	hgDAF-12 ag	esBAF inh	hcDAF12 agonist	DAX1 inh
COc1ccc(C2c3[nH]c4ccccc4c3CCN2Cc2ccoc2)c(F)c1 (stereo unspecified)	n	n	n	x	n	n
C(=NOCc1ccccc1)c1ccncc1	n	n	n	n	n	n
CN(C)c1cccc(-c2csc(N3CCC(C(N)=O)CC3)n2)c1	n	32.6	n	60.3	n	n
O=C(Nc1ccc(Cl)c(S(=O)(=O)N2CCOCC2)c1)c1cc2ccccc2oc1=O	n	n	n	82	n	n
O=C(N/N=C/c1ccc(O)cc1)c1csc2c1CCCC2	n	n	10.5	x	n	n
Cc1ccc(NC(=O)O/N=C/c2ccc(N(C)C)cc2)cc1	n	n	13	56	n	n
O=C(CN(C(=O)c1cc2c(s1)CCC2)C1CCCC1)NCc1cccs1	n	50.2	n	n	n	n
CC(=O)c1sc2nc(-c3cccs3)cc(C(F)(F)F)c2c1N	n	x	n	n	6.3	n
O=C(Nc1ccc(Cl)cc1C(F)(F)F)c1ccc(Cl)cc1	n	u	n	48.6	n	n
Cc1cccnc1NC(=S)NC(=O)c1oc2ccccc2c1C	n	n	n	73.8	n	n
CO[C@@H]1CN(C)C(=O)c2cc(NC(=O)NC(C)C)ccc2OC[C@H](C)N(C(=O)CC2CC2)C[C@@H]1C	x	x	x	n	x	x
COc1ccccc1S(=O)(=O)N[C@H]1CC[C@@H](CCNC(=O)C2CCCCC2)O[C@H]1CO	x	x	x	n	x	x
CC(=NNC(=S)N1CCCCC1)c1cccc(C)n1	n	n	n	x	n	n
COc1ccccc1/C=C/c1ccc2cccc(O)c2n1	n	n	n	67	n	n
CCCn1nnc(NC(=O)c2ccc3ccccc3c2)n1	n	n	10.8	x	n	n
C/C(=N\NC(=O)c1ccc(N/N=C(\C)c2ccncc2)cc1)c1ccncc1	n	n	n	x	n	n
O=C(NC1CCCC1)C1C(c2ccc(C(F)(F)F)cc2)=Nc2ccccc2N1C(=O)c1ccco1 (stereo unspecified)	n	n	n	x	5.6	n
CCCNC(=O)N1[C@H](CO)[C@@H](c2ccc(C3=CCCC3)cc2)[C@@H]1CN(C)C(C)=O	x	x	x	n	x	x
COc1ccc(CCNC(=O)COC(=O)/C=C/c2ccc3c(c2)OCO3)cc1	n	n	n	47	n	n
c1ccc(CN2CCN(c3nc4ccccc4s3)CC2)cc1	n	40.2	n	u	n	n
Cc1ccc(/C=N/Nc2nc3ccccc3[nH]2)s1	n	156.4	n	x	6.1	n
Cc1ccc(C(=O)Nc2ccc(Cl)cn2)cc1	n	n	12	n	n	n
Cc1nnc(SCc2ccc(F)cc2Cl)s1	n	x	n	50.3	n	n
COc1ccc(N=C2NN=C(c3c(C)[nH]c4ccccc34)CS2)cc1	n	n	n	x	n	n
CNC[C@H]1Oc2cc(C#Cc3ccccn3)ccc2S(=O)(=O)N([C@@H](C)CO)C[C@@H]1C	x	x	x	n	x	x
SMILES	ssDAF-12 act	Wnt bcat act	hgDAF-12 ag	esBAF inh	hcDAF12 agonist	DAX1 inh
CCCCN=Cc1sc2ccc(OCC)cc2c1O	n	x	n	n	n	n
O=C(NCC1CC1)[C@H]1[C@H](CO)[C@H]2Cn3c(ccc(-c4ccccc4)c3=O)[C@@H]1N2C(=O)C1CC1	x	x	x	n	x	x
COc1ccc(-c2csc(Nc3cccnc3)n2)cc1	n	x	n	x	n	n
CCOc1cc(/C=N/O)ccc1OCc1ccc(F)cc1	n	n	n	n	n	n
Cc1ccccc1-c1ccc2c(c1)O[C@H](CN(C)C(=O)C1CC1)[C@H](C)CN([C@H](C)CO)S2(=O)=O	x	x	x	n	x	x
Cc1ccc(NC(=O)CCOc2ccccc2)c(C)c1	x	x	x	n	x	x
O=C(Nc1ccccc1)Nc1ccc(F)cc1F	n	48	n	x	n	n
O=C(Nc1ccc(Cl)cc1)OCc1ccccn1	n	54	n	77	n	n
Oc1cccc(C2c3[nH]c4ccccc4c3CCN2Cc2ccoc2)c1 (stereo unspecified)	1.4	n	n	x	n	n
